Columns and labels:
Assay in all cases: PBM binding z-score (relative to random genomic background probes); higher = stronger binding; sequences stand for … in GC…GCGATTGACAGCGTAGAATGAAGG
[1] = system: FXR:RXRa (NR concentration 270 nM, RXRa partner concentration 90 nM)
In short: (§1)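 Binding z-scores were set against random background probes. The data came from custom Agilent 4×180K protein-binding microarrays carrying double-stranded probes with 34-nt variable regions, incubated 1 h with ligand-free nuclear receptor dimers. Partner-specific antibodies detected binding, and scanned fluorescence was regression-normalized.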

[2] = system: LXRa:RXRa (NR concentration 270 nM, RXRa partner concentration 90 nM)
In short: as §1

[3] = system: LXRa homodimer (NR concentration 270 nM)
In short: as §1

[4] = system: LXRb:RXRa (NR concentration 270 nM, RXRa partner concentration 90 nM)
In short: as §1

[5] = system: LXRb homodimer (NR concentration 270 nM)
In short: as §1

[6] = system: PPARa:RXRa (NR concentration 270 nM, RXRa partner concentration 90 nM)
In short: as §1

[7] = system: PPARg:RXRa (NR concentration 180 nM, RXRa partner concentration 90 nM)
In short: as §1

[8] = system: PPARg:RXRa 270nM:90nM, anti-RXR (NR concentration 270 nM, RXRa partner concentration 90 nM)
In short: as §1

[9] = system: PPARg:RXRa 30nM:10nM, anti-RXR (NR concentration 30 nM, RXRa partner concentration 10 nM)
In short: as §1

[10] = system: PPARg:RXRa 90nM:30nM, anti-RXR (NR concentration 90 nM, RXRa partner concentration 30 nM)
In short: as §1

[11] = system: PPARg:RXRa DBDmut IVT, anti-RXR (DBD mutation: RXRa K156A/R161A, NR concentration 270 nM, RXRa partner concentration 90 nM)
In short: as §1

[12] = system: PPARg:RXRa IVT, anti-PPARg (NR concentration 270 nM, RXRa partner concentration 90 nM)
In short: as §1

[13] = system: PPARg DBDmut:RXRa IVT, anti-PPARg (DBD mutation: PPARg1 K132A/R137A, NR concentration 270 nM, RXRa partner concentration 90 nM)
In short: as §1

[14] = system: PPARg DBDmut IVT, anti-PPARg (DBD mutation: PPARg1 K132A/R137A, NR concentration 270 nM)
In short: as §1

[15] = system: PPARg homodimer (NR concentration 180 nM)
In short: as §1

[16] = system: PXR:RXRa (NR concentration 270 nM, RXRa partner concentration 90 nM)
In short: as §1

[17] = system: PXR homodimer (NR concentration 270 nM)
In short: as §1

[18] = system: RARa:RXR (NR concentration 270 nM, RXRa partner concentration 90 nM)
In short: as §1

[19] = system: RARa homodimer (NR concentration 270 nM)
In short: as §1

[20] = system: RARb:RXRa (NR concentration 270 nM, RXRa partner concentration 90 nM)
In short: as §1

Sequence | PBM binding z-score [1] | PBM binding z-score [2] | PBM binding z-score [3] | PBM binding z-score [4] | PBM binding z-score [5] | PBM binding z-score [6] | PBM binding z-score [7] | PBM binding z-score [8] | PBM binding z-score [9] | PBM binding z-score [10] | PBM binding z-score [11] | PBM binding z-score [12] | PBM binding z-score [13] | PBM binding z-score [14] | PBM binding z-score [15] | PBM binding z-score [16] | PBM binding z-score [17] | PBM binding z-score [18] | PBM binding z-score [19] | PBM binding z-score [20]
CCTACTGGGCCACGAAAGGTCAGTGATTCAGTGA | 1.7 | 3.12 | 1.41 | 2.24 | -0.661 | 3.53 | 3.77 | 3.87 | 1.03 | 2.79 | 4.86 | 5.84 | 1.69 | 0.78 | 3.12 | 3.42 | 0.0598 | 3.82 | 1.31 | 3.81
CGTCAAAGTTCAAGGTAACGTATCAGAAAGCAGC | 5.57 | 5.5 | 2.87 | 3.2 | 1.15 | 4.61 | 4.11 | 5.03 | 1.86 | 3.65 | 1.16 | 2.03 | 0.808 | -0.101 | 2.73 | 4.22 | 3.05 | 3.48 | 1.28 | 4.98
GGACCGAGGGCAAGTTGATAGCAGAGTTTGATGG | 0.721 | 0.322 | -0.497 | 0.0428 | -0.812 | 0.868 | 0.401 | 0.00699 | -0.601 | -0.0881 | 0.956 | 0.614 | -1.14 | -1.16 | 0.433 | 0.556 | 0.539 | 0.315 | -0.39 | 2.6
GGAACGAGGGCATAGTTGATAGCATCTGTCGACG | 0.364 | 0.0828 | -0.66 | 0.126 | -0.441 | 2.33 | 3.64 | 5 | 2.9 | 4.54 | 2.46 | 2.41 | -0.0516 | -0.265 | 0.109 | 0.17 | -0.0429 | 0.19 | -0.571 | 1.39
TCAGATAGGTGAAGGTAACTCAGGTACGCAGTCG | 0.487 | 1.73 | -0.148 | 0.791 | -0.21 | 1.32 | 1.01 | 2.26 | 3.97 | 3.01 | 3.31 | 1.87 | 0.193 | -0.0331 | 0.849 | 0.435 | 0.291 | 0.668 | 0.648 | 1.1
TCTAGTTGGTCAAAGGACACACACTCGAAATGCG | 1.06 | 0.757 | 0.232 | 1.05 | 0.181 | 2.19 | 4.59 | 5.5 | 4.95 | 5.8 | 2.42 | 2.63 | 1.26 | 0.871 | 1.9 | 0.659 | 0.4 | 1.1 | 1.12 | 2.02
GGAACGAGGGCAAAGTTGATAGCGTCTGTCGACG | 1.43 | 1.07 | -0.457 | 0.901 | -0.56 | 4.27 | 7.58 | 7.44 | 6.55 | 7.74 | 4.61 | 4.26 | 0.324 | -0.0322 | 0.905 | 1.2 | -0.0837 | 1.7 | -0.604 | 2.48
ATATGTAGGTTGCATCCGGGTCATTCAGGCTATG | 1.21 | 1.43 | 0.122 | 1.29 | -0.0904 | 2.76 | 1.97 | 1.68 | 0.362 | 1.36 | 4.33 | 3.93 | 1.47 | 0.927 | 0.466 | 2.76 | 1.85 | 2.73 | 0.0936 | 1.4
GGAACGAGGGCGAAGTTGATAGCATCTGTCGACG | -0.55 | -0.447 | -0.49 | -0.637 | -0.922 | 1.42 | 2.91 | 4.71 | 1.93 | 4.02 | 1.27 | 1.23 | 0.2 | -0.848 | 0.0285 | -0.347 | -0.365 | -0.254 | -0.834 | 0.606
ATATGTAAGTTACATCCGGGTCATTCAGGCTATG | 1.87 | 2.38 | 0.923 | 2.19 | 0.757 | 2.83 | 1.41 | 1.44 | 0.868 | 1.01 | 1.5 | 2.35 | 1.58 | 1.58 | 1.11 | 3.02 | 2.6 | 2.96 | 0.872 | 1.72
ATCTCTAGGGAAAGTTCAGTGAAAGATCGATAGA | 0.806 | 1.28 | 0.993 | 0.942 | 0.681 | 1.42 | 0.591 | 1.84 | 0.725 | 1.51 | 0.291 | 0.739 | 0.561 | 0.968 | 1.06 | 1.52 | 1.46 | 1.38 | 1.07 | 2.61
ATCGGAAGGTCGACGAGGTGAGTATACACCGTTT | 1.65 | 0.953 | -0.358 | 0.827 | -0.58 | 2.18 | 1.06 | 0.751 | -0.112 | 0.452 | -0.35 | 0.996 | 0.22 | -0.4 | 0.248 | 1.38 | -0.0622 | 1.66 | -0.26 | 2.51
CCGAGTAGGTTATGGGGCATTTAGGCAACGGTGA | 0.297 | 0.407 | 0.011 | 0.603 | -0.473 | 2.22 | 3.51 | 4.47 | 2.4 | 4.37 | 3.07 | 3.53 | -0.425 | -0.513 | 2.12 | -0.00225 | -0.192 | 0.292 | 0.0296 | 0.919
GCTGCTAGGTCAACTGATGGTCAGCTATAGCTCG | 4.54 | 3.25 | 0.314 | 2.01 | 0.25 | 3.81 | 2.88 | 3.13 | 0.633 | 2.16 | 5.21 | 4.3 | -0.479 | -0.34 | 1.51 | 1.3 | -0.342 | 2.91 | 0.342 | 4.31
GGAACGAGGGTAAGTTGATAGCAGAGTTTGATGG | -0.0165 | -0.0993 | -0.232 | -0.276 | -0.358 | 0.189 | 0.422 | 0.00426 | -0.0948 | -0.0902 | 1.59 | 0.763 | 0.619 | 0.0122 | 0.193 | 0.0431 | 0.405 | -0.00911 | 0.262 | 0.727
GCAGACCGGTGAAACGCAGGTAACTCAGGGTGGC | -0.668 | -0.615 | -0.629 | -0.971 | -1.86 | -1.17 | -0.0428 | -1.18 | -1.16 | -1.16 | -0.72 | -0.532 | -1.77 | -1.81 | -1.43 | -0.781 | -1.17 | -0.497 | -1.38 | -0.191
ATCTCTAGGTAACCAACTTCAGTGAATGCCGAAC | 0.38 | 0.07 | 0.43 | 0.199 | 1.07 | 0.378 | 0.531 | 0.519 | 0.321 | 0.666 | 4.05 | 2.98 | 1.39 | 1.39 | 0.412 | -0.17 | 0.34 | 0.0512 | 0.816 | 0.248
CGAACTAGGTCAGAACAGGACAGTGACGGATGAT | 1.23 | 0.594 | -0.065 | 0.276 | -0.492 | 2.87 | 5.01 | 4.26 | 1.69 | 3.39 | 7.03 | 7.13 | 1.03 | 0.514 | 0.929 | 0.794 | 0.206 | 0.633 | 0.383 | 2.99
ATCTCAAGGTAAAGATAGTTCAGTGAATGCAAAT | 0.707 | 5.22 | 0.562 | 1.38 | 0.331 | 0.546 | 0.372 | 0.508 | 0.448 | 0.296 | 0.21 | 0.461 | 0.586 | 1.27 | 0.584 | 2 | 1.05 | 0.797 | 0.976 | 1.16

From the supplement of paper PMC6555819
